# A selection: hits, their analogues and other compounds. The true share with any hit is near 2.6%.
# GPR7 antag: human neuropeptides B/W receptor 1 antagonism | P48145 | GPR7-expressing cells, fluorescence antagonist assay | inhibition, % at 4.4 µM | 290,000 tested, 1.1% active | AID 1861; in the data active means inhibition above about 16%, passing the limit was not always enough;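 further: cells stimulated with the agonist NPW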
# Target sequence (P48145 whole entry, looked up): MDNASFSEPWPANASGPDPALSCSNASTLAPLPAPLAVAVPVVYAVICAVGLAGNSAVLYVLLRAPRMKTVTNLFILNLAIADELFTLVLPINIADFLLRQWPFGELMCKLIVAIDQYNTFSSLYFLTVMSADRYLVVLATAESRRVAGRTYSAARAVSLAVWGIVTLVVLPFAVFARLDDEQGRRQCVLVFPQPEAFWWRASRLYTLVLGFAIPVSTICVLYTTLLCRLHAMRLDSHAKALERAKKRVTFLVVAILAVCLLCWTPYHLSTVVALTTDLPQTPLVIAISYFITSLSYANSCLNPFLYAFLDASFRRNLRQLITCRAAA
# DNA FID counter: displaces DNA intercalator in HCV helicase counter-screen | DNA fluorescent intercalator displacement, fluorescence | inhibition, % at 7.9 µM | 290,000 tested, 0.17% active | AID 1845; in the data active means inhibition above about 37%;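 further: higher means more ethidium bromide displaced from hairpin DNA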
# BaF3 parental: reduces parental Ba/F3 cell viability, JAK2V617F counter-screen; CellTiter-Glo ATP luminescence; inhibition, % at 5.6 µM; 220,000 tested, 1.1% active; AID 1486;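 active means inhibition above a per-campaign cutoff, the mean inhibition of all tested compounds plus 3 SD, cut at about 27% in these data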
# IEC-6 tox: kills IEC-6 intestinal cells in KLF5 counter-screen. 290,000 tested, 0.78% active. IEC-6 cytotoxicity, luminescence viability. inhibition, % at 5 µM; in the data active means inhibition above about 22%
# Ba/F3 V617F tox: reduce viability of Ba/F3 cells dependent on JAK2V617F | Ba/F3 EpoR-JAK2V617F viability, ATP luminescence | inhibition, % at 5.6 µM | 220,000 tested, 1.1% active;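 active means inhibition above the campaign mean plus 3 SD over all tested compounds, cut at about 24% in these data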;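 further: cytokine-independent growth of Ba/F3 cells driven by EpoR plus mutant JAK2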
# KLF5 inh: kruppel-like factor 5 inhibition; DLD-1 KLF5 promoter-luciferase reporter, luminescence; inhibition, % at 5 µM; 290,000 tested, 0.23% active; AID 1700;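 active means inhibition above a per-plate limit of that plate's mean compound inhibition plus 3 SD, cut at about 60% in these data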;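 further: higher means less KLF5 promoter-driven luciferase light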
# BaF3 parental 2: parental Ba/F3 viability inhibition for JAK2V617F counter-screen | CellTiter-Glo luminescence; cells kept alive by added IL-3 | inhibition, % at 5.6 µM | shares compounds with Ba/F3 V617F tox | AID 1520 | 580 tested, 31% active;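 active means cell growth inhibition above the hit limit set in the earlier mutant JAK2 cell screen, cut at about 27% in these data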
# JAK2V617F conf: Ba/F3 EpoR-JAK2V617F viability loss, confirmation | AID 1521 | shares compounds with Ba/F3 V617F tox | inhibition, % at 5.6 µM | CellTiter-Glo luminescence | 580 tested, 66% active;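 active means mean inhibition above the hit cutoff derived in the earlier primary screen, cut at about 25% in these data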;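 further: higher means lower luminescence from reduced cell ATP and viability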
# A number is an active result; . = inactive; / = not tested or not shown.
SMILES,GPR7 antag,DNA FID counter,BaF3 parental,IEC-6 tox,Ba/F3 V617F tox,KLF5 inh,BaF3 parental 2,JAK2V617F conf
Cc1nc(C)c(C(=O)C2=C(O)C(=O)N(CCN3CCOCC3)C2c2cccnc2)s1 (configuration not stated),.,.,.,.,.,.,/,/
COc1ccc(NC(=O)c2cccnc2SC)cc1OC,.,.,.,.,.,.,/,/
Cc1ccc(N/C(=C\C(=O)c2ccccc2)C(=O)O)cc1,.,.,.,.,40.2,.,.,.
COc1cccc(C(=O)Nc2ccc3c(c2)C(=O)N(CCC(=O)O)C3=O)c1,.,.,.,.,.,.,/,/
Cc1ccc(C(=O)NC(C)c2ccncc2)o1 (configuration not stated),.,.,/,.,/,.,/,/
CCNC(=S)N1CCc2cc(OC)c(OC)cc2C1COc1ccc(F)cc1 (configuration not stated),.,.,.,.,.,.,/,/
Cc1ccc(NC(=O)c2ccc([N+](=O)[O-])o2)cc1C,.,.,.,45.4,36.9,.,31.0,93.3
Nc1ccc2nc(-c3cc(Cl)c(N)c(Cl)c3)[nH]c2c1,.,.,.,.,24,.,31,53
Cc1cnc(NC(=O)CN2CCN(c3ccccn3)CC2)s1,.,.,.,.,.,.,/,/
CN1CCN(C(=S)Nc2ccc(Cl)c(Cl)c2)CC1,.,.,.,.,43.4,.,.,46.2
COC1(OC)C(/C=C/c2ccc(C)cc2)C(C#N)(C#N)C1(OC)OC (configuration not stated),.,.,.,.,36.7,.,.,50.3
C=CC[n+]1ccn(-c2nc3ccccc3nc2[N-]S(=O)(=O)c2cccs2)c1,.,.,86,.,92,.,/,/
CC(/C=C/c1ccccc1)=N\NC(=O)Cn1cncn1,.,.,.,.,31.3,.,.,.
O=C(c1nnsc1S(=O)(=O)c1ccc(Cl)cc1)N1CCOCC1,.,.,.,.,76,.,45,75
CC(C)COc1ccc(C2NC(=O)NC2=O)cc1 (configuration not stated),.,.,.,.,.,.,/,/
Cc1ccc(C(=O)c2c(C)oc3c2C(=O)C(=O)c2ccccc2-3)cc1,.,.,.,.,26.5,.,.,33.5
Cc1c(O)ccc2c(CN3CCN(Cc4ccccc4)CC3)cc(=O)oc12,.,.,/,.,/,.,/,/
CC1(C)Cc2nc3sc4c(SCC(=O)NCc5ccco5)ncnc4c3cc2CO1,.,.,.,.,71.6,.,61.8,89.5
COc1ccccc1-c1nnc2sc(-c3cnccn3)nn12,.,.,.,.,.,.,/,/
O=C(Nc1ccc(F)c(Cl)c1)C1CCCN(c2cnccn2)C1 (configuration not stated),.,.,/,.,/,.,/,/
CNCCC(Oc1ccc(C(F)(F)F)cc1)c1ccccc1 (configuration not stated),.,.,.,.,.,.,/,/
COc1ccccc1-c1nnc(Sc2nc([N+](=O)[O-])nn2C)o1,.,.,.,.,60.3,.,.,86.8
O=C(Nc1ccc([N+](=O)[O-])cc1)c1ccc(S(=O)(=O)N2CCCC2)cc1,.,.,/,.,/,.,/,/
COc1ccc(N=Nc2n(C)c3ccccc3[n+]2C)cc1,.,.,.,.,25.9,.,34.7,.
N#C/C(=C\c1ccc(N2CCOCC2)o1)c1nc2ccccc2[nH]1,.,.,.,.,.,.,/,/
SMILES,GPR7 antag,DNA FID counter,BaF3 parental,IEC-6 tox,Ba/F3 V617F tox,KLF5 inh,BaF3 parental 2,JAK2V617F conf
COc1ccc(Nc2ccc(OC)cc2)cc1,.,.,.,.,.,.,/,/
NC(=O)N[C@@H](Cc1c[nH]c2ccccc12)C(=O)OCC(=O)N1CCCCC1,.,.,.,.,.,.,/,/
CCOC(=O)c1cccc(NC(=O)CC2Oc3ccccc3NC2=O)c1 (configuration not stated),.,.,/,.,/,.,/,/
CC1(C)CC(N2CCN(Cc3ccccc3)CC2)=CC(=[N+]2CCCCC2)C1,.,.,71,.,80,.,/,/
CC(=O)N1CCc2cc(Br)cc(S(=O)(=O)N3CCN(c4ccccn4)CC3)c21,.,.,.,.,.,.,/,/
COc1cccc(COc2ccc3c(C)cc(=O)oc3c2)c1,.,.,/,.,/,.,/,/
c1csc(-c2nc(NCC3CCCO3)c3ccccc3n2)c1 (configuration not stated),.,.,/,.,/,.,/,/
Fc1ccc(/C=C2\CCCC3=C2Nc2ncnn2C3c2ccc(F)cc2)cc1 (configuration not stated),.,.,.,.,.,.,/,/
Cc1[nH]nc2c1/C(=N\O)CC(C)(C)C2,.,.,.,.,.,.,/,/
O=C(CCl)N(c1ccc(Cl)cc1)c1c[nH]c2ccccc12,.,.,.,.,71.7,.,73.4,99.3
COc1ccc(S(=O)(=O)Nc2ccc(OCC(=O)O)cc2)c2ccccc12,.,.,/,.,/,.,/,/
O=C1CCCC1C(=O)Nc1ccc2ccccc2c1 (configuration not stated),.,.,.,.,.,.,/,/
Cc1ccc(NC(=O)/C(=C\c2ccccc2)NC(=O)/C=C/c2ccccc2)cc1,.,.,.,.,72,.,.,.
CCOc1ccc(CN2CCN(Cc3cccc4nonc34)CC2CCO)cc1 (configuration not stated),.,.,.,.,.,.,/,/
COc1cccc2c1C(=O)c1c(O)c3c(c(O)c1C2=O)C[C@@](O)(C(C)=O)C[C@@H]3O[C@H]1C[C@H](N)[C@H](O)[C@H](C)O1,.,.,101,91,102,.,/,/
O=C(c1ccccc1)C1CCN(C(=O)c2ccc(Cl)cc2)CC1,.,.,/,.,/,.,/,/
O=C(CCCn1c(=S)[nH]c2cc3c(cc2c1=O)OCO3)N1CCN(c2ncccn2)CC1,.,.,57,.,64,.,/,/
Cc1ccc(-c2csc3ncnc(SCC(=O)Nc4nnc(C)s4)c23)cc1,.,.,.,.,.,.,/,/
CC(=O)Nc1ccc2nc(CN3CCN(CC=C(C)C)C(CCO)C3)ccc2c1 (configuration not stated),.,.,.,.,.,.,/,/
CCOc1cc(Br)ccc1S(=O)(=O)NCc1ccccc1,.,.,.,.,101,.,.,.
CN1/C(=C\C(=O)CSc2nnc(NCc3ccccc3)s2)C(C)(C)c2ccccc21,.,.,.,.,33,.,.,.
CCCC(=O)N/C(N)=N/c1nc(C)c2cc(C)ccc2n1,.,.,.,.,.,.,/,/
CNc1cc(C)nc(-n2nc(C)cc2C)n1,.,.,.,.,.,.,/,/
COc1cc(C(=O)OCC(C)=O)ccc1OCc1c(C)noc1C,.,.,.,.,38.9,.,.,25.6
CCOC(=O)c1c(C)sc2c1N(C(=O)CCl)c1cc(Cl)ccc1S2,.,.,.,.,28,.,58,99
CCC(C)C(=O)Nc1c2c(nc3c1CCC3)CCCC2 (configuration not stated),.,.,.,.,32,.,.,.
COc1ccc(Cc2nc(-c3ccc(Cl)cc3)no2)cc1,.,.,.,.,.,.,/,/

# Screening results as filed in PubChem.
